Potency data for 107 compounds are collected here from PubChem BioAssay AID504834 (National Center for Advancing Translational Sciences (NCATS), 2011).

The whole screen tested about 320,000 compounds, of which about 22,000 (6.9%) were called active. Entries that show only a call come without a potency. Inconclusive results (about 27%) are left out. The call rests on the fitted dose curve; in most records, active means well fitted inhibition curve with a large enough effect; inconclusive means small, poorly fitted or top-dose-only effect, or another doubt; inactive means no such curve, though single readings can be large or run the other way. This excerpt belongs to a sample that is enriched for actives.
Potency means the concentration at half of the fitted maximal effect.

This assay in a line: Primary qHTS for delayed death inhibitors of the malarial parasite plastid, 96 hour incubation. Particulars: P. falciparum luciferase reporter growth; series mostly up to 28.7 µM. The source says: The goal of this screen is to discover new antimalarial compounds that act by inhibiting the development of the apicoplast in the malarial parasite Plasmodium falciparum. The biochemical processes that make this organelle essential for erythrocytic stage parasites are not well understood. However, antibiotics such as azithromycin and tetracycline, which target the apicoplast translational machinery, have a potent antimalarial effect.
We have developed a cell-based assay that measures parasite growth based on the expression of an integrated copy of a firefly luciferase reporter. To detect small molecules that cause this "delayed death" phenotype, erythrocytes infected with the luciferase-expressing parasites were incubated with compounds for either one or two generations, corresponding to 48 and 96 hours, respectively. Compounds that inhibit parasite growth in the second generation, but not the first, should be enriched in antimalarials that target the apicoplast. Growth inhibition is detected by a decrease in luciferase activity.
Assay Provider: David Fidock and Eric Ekland, Columbia University
Keywords: NIH Roadmap, MLPCN, MLI, MLSMR, qHTS, NCGC, qHTS, malaria, luciferase, viability
Four microliters of infected erythrocytes (2% hematocrit, 0.05% parasitemia final concentration) in culture medium were dispensed and the plates incubated for 96 hours at 37 C in 5% CO2. Two microliters of luciferase detection reagent was added and luminescence was detected by a ViewLux (PerkinElmer) reader.
For orientation: qHTS replaces the single test concentration by a dilution series.
As to `O=S(=O)(c1cccs1)N1CCN(Cc2ccccc2)CC1`, the Potency entry was “inactive”.

Turning to `COc1ccc(-c2c3c(=O)n(C)c(=O)n(C)c3cn2-c2cccc(OC)c2)cc1`, the Potency entry was “inactive”. As for `O=C(CCC(=O)N/N=C/c1ccc(Br)o1)N/N=C/c1ccc(Br)o1`, the entry is “inactive”; as for `COc1ccc2oc(=O)c(C(=O)NCc3ccccn3)cc2c1`, “inactive”. As for `COc1ccc(NC(C(=O)Nc2cccc(C(C)=O)c2)c2ccccc2)cc1` (configuration not stated), the entry is “inactive”; as for `NC(=O)C1CCN(C(=O)/C(=C/c2ccco2)NC(=O)c2ccccc2)CC1`, “inactive”; as for `CCOCCCNC(=O)c1cc2c(=O)n3ccccc3nc2s1`, 10.4 µM (active).

`COc1ccccc1N1CCN(Cc2cc(OC)c3c(c2)OCO3)CC1`: the Potency entry was “inactive”. Consider `COCc1c(C(=O)N/N=C\c2cccnc2)nnn1-c1nonc1N`, for which the Potency result was “inactive”.

Turning to `Cc1cc(O)c(C2(O)C(=O)Nc3ccccc32)cc1C` (configuration not stated), the Potency entry was “inactive”. As for `Cc1cccc(NC(=O)c2sc3nc4c(c(-c5ccco5)c3c2N)CCC4)c1`, the figure is 1.85 µM (active); as for `CCCCOc1ccc(-c2nnc(-c3ccco3)o2)cc1`, “inactive”.

Regarding `CSc1ccccc1NC(=O)c1ccc2c(c1)CCN2S(C)(=O)=O`, the Potency entry was “inactive”. Take `CCOCCCN(C)C1CCN(C(=O)c2oc3ccccc3c2NC(=O)COc2cccc(C)c2)CC1`: the Potency is 13.1 µM (active). As for `CCc1nc2ccccc2c(C(=O)NCc2ccc(OC)cc2)c1C`, the entry is “inactive”.

For `C=CCc1cccc(/C=N/NC(=O)COc2ccc(-n3cnnn3)cc2)c1O`, the Potency result was “inactive”. In the case of `S=C(NCc1ccco1)Nc1ccc2c(c1)OCCO2`, the Potency entry is “inactive”. As for `COc1ccc(S(=O)(=O)N(CC(=O)N/N=C/c2ccc(C(=O)O)cc2)Cc2ccccc2)cc1OC`, the entry is “inactive”. Turning to `Cc1ccc(C)c(CN2CCC(CNC(=O)Nc3ccc(C)c(F)c3)CC2)c1`, the Potency result is “inactive”. As for `COc1ccc(/C=C/C(=O)c2ccc(NS(=O)(=O)c3ccc(C)cc3)cc2)cc1O`, the figure is 11.7 µM (active); as for `COc1ccc(/C=C2\SC(=O)N(CCC(=O)NC3CCS(=O)(=O)C3)C2=O)cc1` (configuration not stated), “inactive”; as for `COc1ccc(-c2nc3cc([N+](=O)[O-])ccc3o2)cc1OC`, “inactive”. Regarding `Cc1ccc2occ(/C=N/NC(=O)c3ccccc3C)c(=O)c2c1`, the Potency is 11.7 µM (active). As for `O=C(COC(=O)c1ccc(O)cc1O)NNC(=O)c1cccs1`, the entry is “inactive”; as for `COc1cccc(NC(=O)Cn2c3ccccc3c3nc4n(c(=O)c32)CCS4)c1`, “inactive”.

Turning to `Cc1ccc(-c2noc(CNC(=O)c3ccoc3C)n2)cc1`, the Potency result is “inactive”.

`CCOC(=O)c1[nH]c2c(c1-c1ccccc1)C(=O)CC(c1ccc(Cl)cc1)C2` (configuration not stated): the Potency was 9.28 µM (active). As for `Cc1ccc(Cl)c(NC(=O)CN2CCN(C=O)CC2)c1`, the entry is “inactive”; as for `COCCNc1nnc(SCC(=O)NNC(=O)c2ccco2)s1`, “inactive”; as for `OCC1(CCc2ccccc2)CCN(Cc2ccc3nsnc3c2)CC1`, 11.7 µM (active). As for `Cc1ccc(NC(=O)CSc2nnc(COc3ccccc3C)o2)cc1`, the entry is “inactive”. As for `Cc1cc(C(=O)CSc2nc(N)cc(=O)[nH]2)c(C)n1Cc1ccco1`, the entry is “inactive”; as for `Cn1c(=O)c2c(nc(N3CCCCCC3)n2CC(=O)c2ccc(Br)cc2)n(C)c1=O`, “inactive”; as for `COc1cc(NS(=O)(=O)c2ccc(NC(=S)NC(=O)c3ccc(Br)cc3)cc2)ncn1`, “inactive”. In the case of `Cc1oc(-c2cccc(Cl)c2)[n+]([O-])c1C`, the Potency is 5.22 µM (active). As for `O=C(O)CSc1ccc(S(=O)(=O)N2CCCC2)cn1`, the entry is “inactive”. As for `NS(=O)(=O)c1ccccc1NC(=O)c1c(O)c2ccccc2[nH]c1=O`, the entry is “inactive”. As for `Cc1ccccc1OCC(=O)Nc1ccc2c(c1)ncn2C`, the entry is “inactive”; as for `Cn1c(CC2Sc3ccccc3NC2=O)nnc1SCC(=O)c1ccc(Cl)cc1` (configuration not stated), “inactive”.

For `CC(Sc1nnc(-c2cccs2)n1C1CC1)C(=O)NCC1CCCO1` (configuration not stated), the Potency entry is “inactive”. As for `O=C(NCCO)C(=O)NCC(c1ccc2c(c1)OCO2)N1CCN(c2ccc(F)cc2)CC1` (configuration not stated), the Potency result was “inactive”. As for `COc1ccc(Cn2c(O)c(/C=C3/C=CC=N3)c(=O)[nH]c2=O)cc1`, the entry is “inactive”; as for `Cc1coc2c(O)cc3c(c12)OC1(N2CCCCC2)C(=O)NCCCC31` (configuration not stated), 9.28 µM (active). Take `Cc1nn(-c2ccccc2)c(Cl)c1/C=N/NC(=O)c1nn(C)cc1[N+](=O)[O-]`: the Potency result was “inactive”.

As for `CS(=O)(=O)N1CCc2cc(C(=O)Nc3ccccc3Br)ccc21`, the Potency entry was “inactive”. As for `COc1ccc(CCn2c(=N)c(C(=O)NCc3ccco3)cc3c(=O)n4cccc(C)c4nc32)cc1`, the figure is 0.586 µM (active). For the compound `Cc1ccccc1C(=O)Nc1ccccc1NC(=O)c1ccccc1C`, the Potency entry is “inactive”. As for `O=S(=O)(Nc1cccc(-n2cnnn2)c1)c1cnc(Cl)c(Cl)c1`, the entry is “inactive”; as for `Cc1cc(NC(=O)CSc2nnc(-c3ccc(Cl)s3)o2)no1`, “inactive”; as for `CC(NCC(=O)Nc1cc(Cl)cc(Cl)c1)c1ccccc1` (configuration not stated), “inactive”. Take `CC(C)C[C@H](NC(=O)Nc1cccc(C(F)(F)F)c1)C(=O)O`: the Potency entry is “inactive”. For the compound `Cc1cc(C(=O)OCC(=O)Nc2ccccc2Cl)c(C)o1`, the Potency result is “inactive”. Consider `Cc1ccc(NC(=O)NNC(=O)c2sccc2-n2cccc2)cc1`, for which the Potency entry is “inactive”. Regarding `COC(=O)CSc1ncnc2c1cnn2-c1ccc(C)cc1C`, the Potency entry was “inactive”. Take `OC(COc1cccc(OCC(O)CN2CCCC2)c1)CN1CCCC1` (configuration not stated): the Potency result is “inactive”.

For the compound `Nc1ccc(-c2nnc(-c3ccc(-c4ccccc4)cc3)o2)cc1`, the Potency result was “inactive”. As for `O=C(NCCc1c[nH]c2ccccc12)c1cc2ccccc2oc1=O`, the entry is “inactive”; as for `O=C(Nc1cccc([N+](=O)[O-])c1)Nn1cnnc1`, “inactive”. As for `CCn1c(SCC(=O)Nc2cc(C)c(Cl)cc2OC)nnc1-c1ccco1`, the entry is “inactive”; as for `CN(CC(=O)Nc1ccc(F)cc1)C(=O)c1ccc(-c2ccc(Cl)cc2)o1`, 2.33 µM (active). As for `S=C(NCCc1ccccc1)NCC1CCCO1` (configuration not stated), the entry is “inactive”; as for `O=C(CNC(=O)[C@@H]1Cc2ccccc2CN1)NC1CCCCC1`, “inactive”. On to `COCCn1cnc2c1c(=O)n(CC(=O)NN)c(=O)n2Cc1ccccc1`, for which the Potency result is “inactive”. As for `CCc1noc(C)c1C(=O)N1CCCSC1=Nc1ccccc1OC`, the entry is “inactive”. Take `CCOC(=O)c1c(NC(=O)Cn2nc(C(F)(F)F)cc2C)sc2c1CCC2`: the Potency result was “inactive”. For the compound `COc1ccc(NC(=O)CC(NC(C)c2ccccc2)C(=O)O)cc1` (configuration not stated), the Potency entry is “inactive”. As for `Cc1ccc(C(=O)C[n+]2cc(-c3ccccc3)n3c2CCCCC3)cc1`, the figure is 0.415 µM (active).

With `CSc1ccc(NC(=O)/C=C/C(=O)O)cc1`, the Potency result was “inactive”. As for `CCOC(=O)NN1C(=O)c2ccccc2NC1c1ccccc1O` (configuration not stated), the figure is 14.7 µM (active); as for `Nc1ccc(C(=O)NCc2ccccc2)cc1`, “inactive”. In the case of `CC(=O)c1nc2ccccc2n1Cc1ccccc1`, the Potency result was “inactive”.

As for `Cc1ccc2c(CN3CCN(S(=O)(=O)c4ccccc4C(F)(F)F)CC3)cc(=O)oc2c1`, the Potency is 9.28 µM (active). For the compound `O=C(Nc1ccccc1Cl)NC1(C(=O)N2CCOCC2)CCCCC1`, the Potency entry is “inactive”. As for `COc1ccc(CNC(=O)C(=O)N2CCC3(CC2)OCCN3S(=O)(=O)c2ccc(C)cc2)cc1`, the entry is “inactive”; as for `COCCn1c(CN(Cc2ccccc2)Cc2ccccc2)nc2c1c(=O)n(C)c(=O)n2C`, 2.94 µM (active). As for `COCCCN1C(=O)C(=O)/C(=C(/O)c2ccc(S(=O)(=O)N3CCOCC3)cc2)C1c1ccc(F)cc1` (configuration not stated), the entry is “inactive”; as for `CCCS(=O)(=O)N1CCC(CCOc2ccccc2)(C(=O)OCC)CC1`, “inactive”. In the case of `COc1cc2ccccc2cc1C(=O)N1CCOCC1`, the Potency entry was “inactive”. Take `Cc1ccc(NC(=S)NC2CCCC2)cc1`: the Potency result was “inactive”.

As to `Cc1nc(C(=O)NCc2ccccc2)sc1C1(C)CC(c2cccnc2)=NO1` (configuration not stated), the Potency result is “inactive”.

For the compound `COc1ccccc1NS(=O)(=O)c1ccc(C)c(C(=O)NCC(c2ccco2)N(C)C)c1` (configuration not stated), the Potency entry is “inactive”.

Turning to `CN(c1cccc(NC(=O)Nc2ccc(Cl)cc2)c1)S(C)(=O)=O`, the Potency result is “inactive”. As for `COC(=O)c1ccc(C(=O)OC)c(NC(=S)N2CCCCC2)c1`, the entry is “inactive”; as for `CCCc1nn(C)c2c(=O)[nH]c(-c3cc(S(N)(=O)=O)ccc3OCC)nc12`, “inactive”.

As for `Cc1cc(C)c2c(-n3cccc3)c(NC(=O)OCc3ccccc3)sc2n1`, the Potency was 13.1 µM (active).

As to `CN(CCNC(=O)c1cc2c(-c3ccccc3F)nn(C)c2s1)C1CCCCC1`, the Potency entry was “inactive”. As for `O=C(NC1CC1)c1ccc2c(c1)NC(=O)c1ccccc1S2`, the figure is 8.28 µM (active); as for `CCOC(=O)c1c(CC(C)C)csc1/N=C/C1=C(O)CCCC1=O`, “inactive”; as for `O=C(C1CCN(C2CCN(Cc3ccc4cc(F)ccc4n3)CC2)CC1)N1CCCC1`, “inactive”. As for `COc1ccc(S(=O)(=O)NCC(c2ccc(C)cc2)N2CCN(C)CC2)cc1OC` (configuration not stated), the Potency entry is “inactive”.

Turning to `COc1ccccc1Cn1c(=S)[nH]c2cc(C(=O)N3CCN(C)CC3)ccc2c1=O`, the Potency result is “inactive”.

On to `O=C(NCCCN1CCCCC1)C1CCCN(c2ncnc3c2nc2n3CCCCC2)C1` (configuration not stated), for which the Potency result is “inactive”. For the compound `CCO[C@H]1OC(C(=O)N2CCOCC2)=C[C@@H](c2ccc3c(c2)OCO3)[C@@H]1CCCO`, the Potency result is “inactive”. On to `CN(C)c1ccc2c(=O)[nH][nH]c(=O)c2c1`, for which the Potency entry is “inactive”.

`O=C(NC1CCCC1)C(c1ccc(Cl)cc1)N(C(=O)c1csnn1)C1CC1` (configuration not stated): the Potency result was “inactive”. Consider `CN1/C(=C\C(=O)c2cccnc2Cl)C(C)(C)c2ccccc21`, for which the Potency entry was “inactive”. In the case of `Cc1ccc(NNC(=O)c2c(F)cccc2Cl)cc1Cl`, the Potency entry is “inactive”. As for `Cc1ccc(S(=O)(=O)N2CCCCC2)cc1NC(=O)c1cccnc1`, the entry is “inactive”; as for `CC(C)OCCCNC(=O)c1cc(Sc2ccc(F)cc2)nc2ccccc12`, 3.29 µM (active); as for `CC(=O)Nc1ccc(S(=O)(=O)Nc2ccc(N3CCOCC3)c(F)c2)cc1`, “inactive”. `CN(C)c1ccc(Nc2c3c4c(cccc4n(C)c2=O)C(=O)c2ccccc2-3)cc1`: the Potency is 5.22 µM (active).

`CN1c2ccc([N+](=O)[O-])cc2C(C)(C)C12C=Cc1cc(C(=O)O)ccc1O2` (configuration not stated): the Potency entry was “inactive”.

In the case of `CC(C)Cn1c(N)c(C(=O)COC(=O)C2CCCN2C(=O)c2cccs2)c(=O)n(C)c1=O` (configuration not stated), the Potency entry is “inactive”. `O=S(=O)(Cc1nnnn1-c1ccc(Br)cc1)c1ccc(F)cc1`: the Potency entry was “inactive”. `Cc1cc(NS(=O)(=O)c2ccccc2)no1`: the Potency result was “inactive”. As for `Cc1cc(C)cc(NC(=O)N(C)Cc2ccccc2)c1`, the entry is “inactive”. For the compound `COCCCN(C(=O)CSCc1ccc(C)cc1)c1c(N)n(Cc2ccccc2)c(=O)[nH]c1=O`, the Potency result is “inactive”.
